Structures are written as SMILES. Unmarked numbers belong to inactive results. Results filed as inconclusive are left out. Activity calls are given as the source filed them. Unless noted, the call rests on the fitted dose curve; in most records, active means well fitted curve in the direction sought with a large enough effect in the repeat runs; inconclusive means weak or mixed curves; inactive means no such curve, though single readings can be large; an effect the other way counts as inactive or inconclusive.

Test [1] can be described thus: qHTS assay to identify small molecule agonists of the hypoxia (HIF-1) signaling pathway - cell viability counter screen (AID 1224844; calls by dose curve; further: nearly all actives have a fitted effect of over 50% in size). A digest of the protocol:
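In this counter screen, HRE-bla ME-180 cell viability after 17 hrs of compound exposure at 37C was read by CellTiter-Glo luminescence, multiplexed with the beta-lactamase reporter measurement.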
(In qHTS, concentration-response curves come from the screen itself.)

Test [2] in a line: qHTS assay to identify small molecule agonists of H2AX (AID 1224845; active means well fitted activation curve with a large enough effect in the signal ratio in the repeat runs, not every such curve was filed as active; the % refers to the signal ratio). A digest of the protocol: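 Phospho-H2AX Ser139 measured by HTRF (ex 320 nm; em 665 and 620 nm) after 24 hr antibody incubation. Compounds, 15 concentrations, 0.76% DMSO, were applied to CHO-K1 cells for 3hr at 37C before lysis.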
The nature of test [3]: qHTS assay to identify small molecule agonists of the hypoxia (HIF-1) signaling pathway (AID 1224846; active means well fitted activation curve with a large enough effect in the signal ratio in the repeat runs, not every such curve was filed as active; the % refers to the signal ratio). The procedure, abridged: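 ME-180 HRE-bla reporter cells; compounds in DMSO, 17 h at 37C; read-out beta-lactamase via CCF4-AM FRET.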
The nature of test [4]: qHTS assay to identify small molecule agonists of H2AX - cell viability counter screen (AID 1224847; calls by dose curve; further: top concentration of the series differs between compounds; nearly all actives have a fitted effect of over 30% in size). The procedure, abridged: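 Wild-type CHO-K1 cells (10% FBS medium) were plated overnight at 37C, exposed to compounds at 15 concentrations for 3 hr at 37C (0.76% DMSO final), and viability was read as CellTiter-Glo luminescence after 30 min at room temperature.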
The nature of test [5]: qHTS assay to identify small molecule agonists of the estrogen related receptor (ERR) signaling pathway from Tox21 library (AID 1224849; calls by dose curve; further: nearly all actives have a fitted effect of over 15% in size). To be noted: ERR reporter cell line, ONE-Glo luciferase, 18 h; at 92.4 µM (top of the series) unless noted. A digest of the protocol: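 Luciferase activity in ERR pathway reporter cells served as the agonist readout; exposure lasted 18 h at 37 C, with ONE-Glo detection after 30 min at room temperature.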

A short description of test [6]: qHTS RealTime-Glo MT Cell Viability Assay in HepG2 cells - 24 hour (AID 1224867). Further: nearly all actives have a fitted effect of over 50% in size. A digest of the protocol:
(§1)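 Cell number in HepG2 cultures estimated from NanoLuc luminescence generated by metabolic reduction of a prosubstrate by living cells. The homogeneous, nonlytic format allowed repeated reads at 0, 8, 16, 24, 32 and 40 h of compound exposure.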

Test [7] in a line: qHTS RealTime-Glo MT Cell Viability Assay in HEK293 cells - 32 hour (AID 1224868). Further: top concentration of the series differs between compounds; nearly all actives have a fitted effect of over 50% in size. The procedure, abridged: (§2)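 Homogeneous bioluminescent viability format in HEK293 cells (600 cells/well). Following 5 h at 37 C/5% CO2, 23 nL compound was pintooled; the signal was measured repeatedly during 40 h incubation.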
The nature of test [8]: A CellTox Green Cytotoxicity Assay to monitor cytotoxicity in HEK293 cells - 0 hour (AID 1224869). Further: nearly all actives have a fitted effect of over 50% in size. A digest of the protocol:
(§3)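 Real-time, in one plate: 600 HEK293 cells/well with dead-cell DNA dye, pinned compound after 5 h, 37 C incubation over 40 h; viable cells give no appreciable fluorescence.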

The nature of test [9]: qHTS RealTime-Glo MT Cell Viability Assay in HepG2 cells - 40 hour (AID 1224870). Further: nearly all actives have a fitted effect of over 50% in size. The procedure, abridged:
(§4)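 Real-time viability: cells seeded at 600 per well together with NanoLuc and cell-permeant prosubstrate, compounds added after 5 h incubation. Luminescence tracked at 0, 8, 16, 24, 32 and 40 h of exposure.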

Test [10] is described as follows: A CellTox Green Cytotoxicity Assay to monitor cytotoxicity in HEK293 cells - 40 hour (AID 1224871). Further: nearly all actives have a fitted effect of over 45% in size. The procedure, abridged:
as §3

Test [11] in a line: qHTS RealTime-Glo MT Cell Viability Assay in HEK293 cells - 16 hour (AID 1224872). The procedure, abridged: as §2
The nature of test [12]: qHTS RealTime-Glo MT Cell Viability Assay in HepG2 cells - 8 hour (AID 1224873). Further: nearly all actives have a fitted effect of over 55% in size. A digest of the protocol: as §4
The nature of test [13]: qHTS RealTime-Glo MT Cell Viability Assay in HEK293 cells - 40 hour (AID 1224874). Further: nearly all actives have a fitted effect of over 50% in size. To be noted: RealTime-Glo luminescence; max response: hits give low values. The procedure, abridged: (§5)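 Kinetic, non-lysing viability readout. Seed HEK293 (600/well) with reagent, incubate 5 h at 37 C/5% CO2, pin 23 nL compound in DMSO, incubate at 37 C, read luminescence at 0, 8, 16, 24, 32, 40 h.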

Test [14] in a line: A CellTox Green Cytotoxicity Assay to monitor cytotoxicity in HEK293 cells - 24 hour (AID 1224875). Further: nearly all actives have a fitted effect of over 45% in size. A digest of the protocol:
as §3

A short description of test [15]: A CellTox Green Cytotoxicity Assay to monitor cytotoxicity in HepG2 cells - 16 hour (AID 1224876). Further: nearly all actives have a fitted effect of over 45% in size. The procedure, abridged: (§6)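 Cytotoxicity was tracked as dead-cell DNA fluorescence in HepG2 cells treated with test compounds at 37 C; each time-point value comes from one kinetic series spanning 0, 8, 16, 24, 32 and 40 h.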
Test [16] can be described thus: qHTS RealTime-Glo MT Cell Viability Assay in HepG2 cells - 32 hour (AID 1224877). Further: nearly all actives have a fitted effect of over 55% in size. A digest of the protocol:
as §1

Test [17] can be described thus: A CellTox Green Cytotoxicity Assay to monitor cytotoxicity in HepG2 cells - 24 hour (AID 1224878). Further: nearly all actives have a fitted effect of over 45% in size. A digest of the protocol:
as §6

The nature of test [18]: A CellTox Green Cytotoxicity Assay to monitor cytotoxicity in HepG2 cells - 40 hour (AID 1224879). Further: nearly all actives have a fitted effect of over 40% in size. A digest of the protocol: as §6
Test [19] can be described thus: qHTS assay to identify small molecule antagonists of the estrogen related receptor (ERR) signaling pathway from Tox21 library (AID 1224848). Further: nearly all actives have a fitted effect of over 50% in size. Further: potency means the concentration at half of the fitted maximal effect. A digest of the protocol: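 ERR cell line, 2,000 cells/well. 6 h settle, then compound (DMSO) added; 18 h at 37 C; ONE-Glo luminescence after 30 min RT.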
A short description of test [20]: qHTS RealTime-Glo MT Cell Viability Assay in HEK293 cells - 0 hour (AID 1224880). Further: nearly all actives have a fitted effect of over 45% in size. Further: potency means the concentration at half of the fitted maximal effect. The procedure, abridged: as §5
On the % scale 0 is the no-effect control and ±100 the full control effect.

With `CCCCCCCCCO`, the Potency entry in [1], in [2], in test [4], in test [6], in test [7] and in test [8] was “inactive” throughout. Moreover, the Potency result in test [9], in test [10], in test [11], in test [12], in test [14] and in test [15] was “inactive” each time. The Potency result in test [16], in [17] and in test [18] was “inactive” in each case. Also, the result in [3] was inactive. The activity change, positive = activation in test [5] is 5.42%. For the same compound, the max response in test [13] is 18.9%.
Take `CCCCOC(=O)/C=C\C(=O)OCCCC`: the Potency entry in test [1], in [2], in test [4], in test [19], in [6] and in test [7] was “inactive” throughout. For the same compound, the Potency entry in test [8], in test [9], in test [11], in test [12], in test [14] and in test [15] was “inactive” in each case. Moreover, the Potency result in test [16], in [17], in [18] and in test [20] was “inactive” throughout. The result in [3] was inactive. Also, in test [5], the activity change, positive = activation is -7.95%. Further, the max response in [13] was -0.0674%.
On to `C1CCC2OC2C1` (stereo unspecified), for which the Potency result in test [1], in [2], in [4], in [6], in test [7] and in test [8] was “inactive” each time. In addition, the Potency result in [9], in test [10], in test [11], in [12], in test [14] and in test [15] was “inactive” in each case. Besides, the Potency entry in test [16], in test [17] and in test [18] was “inactive” each time. Also, in [3], the compound was classed as inactive. The max response in test [13] is 4.85%.
`O=C(O)c1cccc(N(Cc2cccnc2)c2ccc(OC(F)F)c(OC(F)F)c2)c1`: the Potency result in test [1], in test [2], in test [4], in [7], in test [8] and in [10] was “inactive” in each case. Moreover, the Potency entry in test [11], in test [17] and in test [18] was “inactive” each time. The result in test [3] was inactive. Besides, the figures for the Potency in test [19] and in test [20] were 61.1 µM (active) and 19.5 µM (active), respectively. The activity change, positive = activation in test [5] was -33.2%. In [13], the max response was -2.06%.
Take `CC[C@H](C)[C@H](N)C(=O)O`: the Potency result in test [1], in test [2], in [4], in test [19], in test [6] and in [7] was “inactive” in each case. Moreover, the Potency result in test [8], in test [9], in [10], in [11], in test [12] and in test [14] was “inactive” each time. The Potency result in test [15], in test [16], in test [17], in test [18] and in test [20] was “inactive” throughout. Besides, the compound was called inactive in test [3]. Moreover, the activity change, positive = activation in test [5] is 5.77% [at 42.5 µM]. For the same compound, the max response in [13] is -1.16%.
With `Cc1ccccn1`, the Potency result in test [1], in test [2], in test [4], in [19], in test [6] and in [7] was “inactive” each time. Besides, the Potency entry in test [8], in [10], in test [11], in [12], in test [15] and in test [16] was “inactive” throughout. The Potency entry in test [17], in [18] and in test [20] was “inactive” throughout. In addition, the call in [3] was inactive. In addition, in test [5], the activity change, positive = activation is 1.44%. Moreover, the max response in test [13] is 4.7%.
Consider `O=C(O)C(c1ccc(Cl)cc1)c1ccc(Cl)cc1`, for which the Potency entry in [1], in [2], in [4], in [19], in [6] and in test [7] was “inactive” each time. Also, the Potency result in [8], in test [9], in [10], in [11], in test [12] and in test [14] was “inactive” throughout. The Potency result in test [15], in test [16], in test [17], in test [18] and in [20] was “inactive” each time. Also, the call in [3] was inactive. Also, the activity change, positive = activation in [5] is -7.31%. Further, the max response in test [13] was -1.91%.

These data come from PubChem BioAssay (Tox21).
